Wnt bcat act – Wnt/beta-catenin pathway activation | Wnt/beta-catenin reporter cell assay, activator, plate reader | activation, % at 9.35 µM | 300,000 tested, 1.2% active; in the data active means activation above about 30%, passing the limit was not always enough; inconclusive means no clear call, values can overlap the other calls;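 further: 0% = neutral control wells and 100% = positive control wells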
AF4-AF9 inh – inhibitors of human MLL-AF4/AF9 interaction; 350,000 tested, 0.47% active; inhibition, % at 10 µM; P42568; AlphaScreen, biotin-AF4 peptide binding to FLAG-AF9;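 active means every replicate reaching a set inhibition limit, whatever the replicate mean, cut at about 25% in these data; inconclusive means mean inhibition reaches that limit but some replicates miss it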;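 further: 0% = plate neutral control median and 100% = total signal loss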
Target sequence (P42568 whole entry, looked up): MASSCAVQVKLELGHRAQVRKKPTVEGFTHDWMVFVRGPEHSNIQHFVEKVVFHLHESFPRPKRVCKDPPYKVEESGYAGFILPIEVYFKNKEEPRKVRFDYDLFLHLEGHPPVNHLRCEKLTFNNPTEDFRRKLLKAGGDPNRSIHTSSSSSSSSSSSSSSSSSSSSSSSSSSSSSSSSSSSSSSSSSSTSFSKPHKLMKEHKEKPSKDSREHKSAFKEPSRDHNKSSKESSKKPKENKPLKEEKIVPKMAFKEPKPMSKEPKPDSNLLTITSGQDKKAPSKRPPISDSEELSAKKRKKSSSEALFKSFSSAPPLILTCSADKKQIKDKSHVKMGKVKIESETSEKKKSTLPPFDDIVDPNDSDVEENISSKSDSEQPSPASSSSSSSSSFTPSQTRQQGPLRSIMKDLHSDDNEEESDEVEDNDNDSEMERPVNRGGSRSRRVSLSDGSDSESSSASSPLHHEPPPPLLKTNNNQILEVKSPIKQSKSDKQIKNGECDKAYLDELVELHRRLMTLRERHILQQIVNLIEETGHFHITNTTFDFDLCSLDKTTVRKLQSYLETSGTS
esBAF inh – blocks esBAF chromatin remodeling in mouse ES cells; Bmi1-luciferase knock-in reporter, 24 h; 100% = twice the neutral-well signal; reporter increase, % at 12.5 µM; 350,000 tested, 2% active; AID 602393; in the data active means activation above about 40%; inconclusive means no clear call, values can overlap the other calls;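 further: 0% = median of the plate's neutral control wells and 100% = double that signal; a rise in the Bmi1 reporter signal indicates esBAF inhibition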
Ecoli rRNA inh – inhibitors of bacterial rRNA selective over humanized ribosomes; 350,000 tested, 1.6% active; AID 720706; GFP signal change (wild-type ribosome), % (test concentration not listed); E. coli WT GFP vs humanized-ribosome RFP mutants, fluorescence, 24 h; hits give low values; DMSO median 0, no signal -100;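 active means significant combined selectivity score with lowered wild-type GFP, culture density cut under 30%, mutant RFP and density less affected; inactive means any of these conditions unmet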
MITF TRPM1 HTS – MITF TRPM1 promoter activation in melanoma cells; AID 588334; SK-MEL-5 TRPM1-promoter luciferase, 24 h; % of positive control, neutral wells = 0; activation, % at 12.5 µM; 300,000 tested, 0.75% active;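 active means mean activation of at least 80% with every replicate also reaching 80%; inconclusive means mean reaches 80% but some replicate falls short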;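 further: 0% = neutral control wells and 100% = parthenolide positive control wells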
* marks the source's active call; other numbers are inactive results; ? = inconclusive; . = no result given. The list is not random: actives were taken first. Their share in the collection is about 3.7%.

SMILES	Wnt bcat act	AF4-AF9 inh	esBAF inh	Ecoli rRNA inh	MITF TRPM1 HTS
COc1ccc(OC)c(Cc2nnc(CCC(=O)N3CCC(N4CCCCC4)CC3)o2)c1	-1	9	.	33	6
COc1ccc(C(=O)CSc2ncnc3nc[nH]c23)cc1	4	.	.	-11	.
CCCc1ccc2oc(C(=O)N3CCC[C@H]3CO)c(C)c2c1	20	5	57*	-25	69
Cc1cnc(NC(=O)CCNC(=O)c2ccccc2Cl)s1	46*	1	10	11	1
CCc1nnc(NC(=O)C2CCCCN2S(=O)(=O)c2ccccc2)s1 (stereo not drawn)	-2	-1	-2	-5	-16
CC(=O)N1CCSc2ccc(S(=O)(=O)Nc3cccc(C)c3)cc21	-2	-15	-16	-23*	-23
CC(=O)c1cc(C#N)c(N2CCN(c3ccccc3)CC2)nc1C	2	1	-1	2	32
O=C(CC(Nc1ccccc1)C(=O)O)c1ccccc1 (stereo not drawn)	.	.	.	.	101*
O=[N+]([O-])c1ccccc1/C=N/OCc1ccccc1	24	-1	65*	-17	101*
O=C(NCCc1ccncc1)[C@H]1[C@H](CO)[C@H]2Cn3c(ccc(-c4cccnc4)c3=O)[C@H]2N1C(=O)C1CC1	.	2	-2	3	.
CN1C(=O)/C(=C2\SC(N3CCCCCC3)=NC2=O)c2ccccc21	.	.	46*	-8	.
Oc1ccccc1/C=N/NC(=S)NC1CC2CC1C1C=CCC21 (stereo not drawn)	49*	?	57*	-48	31
O=C(Nc1ccc2c(c1)OCO2)N1CCCc2ccccc21	36*	-22	?	5	31
O=[N+]([O-])c1cc(-c2nnc(Nc3ccc(O)cc3)c3ccccc23)ccc1N1CCOCC1	-1	1	-7	2	0
CCOc1ccc(-c2n[nH]c(C(=O)NN)c2C)cc1	13	2	55*	4	9
O=C(COc1cccc2cccnc12)N/N=C/c1cccn1-c1ccc(F)cc1	0	22	.	-41*	4
CCn1c2ccccc2c2cc(NC(=O)c3ccco3)ccc21	-1	10	11	-35*	29
CCOC(=O)C1CCCCN1Cc1ccc(-c2ccccc2)cc1 (stereo not drawn)	2	-1	9	-29*	17
CCOC(=O)c1cc(=O)n2c(nc3ccccc32)[nH]1	16	1	55*	2	28
CC1=CC(C)(C)n2c(O)c(N=N)c3cc(C)cc1c32	-1	26*	.	-10	-14
NC(=O)CSCc1c(Cl)cccc1Cl	-2	6	-2	8	-1
O=C(Nc1nc2ccccc2[nH]1)c1cccc(F)c1	31*	6	-15	-18	2
Cn1c(Cc2ccc3c(c2)OCO3)nnc1SCC(=O)N1CCc2ccccc2C1	.	.	-2	.	-6
NS(=O)(=O)c1ccc(CCNC(=O)/C=C/c2ccc(S(=O)(=O)N3CCOCC3)cc2)cc1	0	1	-3	0	3
CCOC(=O)CCCCCC(=O)Nc1ccc2c(c1)CC(=O)N([C@@H](C)CO)C[C@@H](C)[C@@H](CN(C)C(=O)Nc1ccc(C(F)(F)F)cc1)O2	-2	-2	-1	-11	-11
SMILES	Wnt bcat act	AF4-AF9 inh	esBAF inh	Ecoli rRNA inh	MITF TRPM1 HTS
COC(=O)c1ccc(COC(=O)[C@@H]2CC(O)CN2S(=O)(=O)c2ccccc2[N+](=O)[O-])cc1 (stereo partly drawn)	-1	-1	-2	-17*	-11
COc1ccc(C(=O)OCC(=O)c2ccc[nH]2)cc1	26	-2	51*	3	76
CC1CCCCN1C(=O)CSc1nnc(-c2ccc(Cl)s2)o1 (stereo not drawn)	.	.	63*	.	72
CCOc1cccc2cc(-c3csc(NC(=O)CCC(=O)NCCN4CCCCC4C)n3)c(=O)oc12 (stereo not drawn)	-1	5	14	-9	110*
Nc1nc2n[nH]nc2c(=O)[nH]1	-3	1	103*	.	-63
O=C(N/N=C/c1c(Cl)cccc1Cl)c1ccc(F)cc1	1	7	29	10	15
CCCc1nc2ccc(Cl)cn2c1Cc1ccccc1	5	2	-1	.	.
COC(=O)c1ccc2nc(-c3ccc(C)cc3)c(Cc3ccc(C)cc3)n2c1	3	-1	.	-2	.
Cc1ccnc(NC(=O)CCC(=O)N(CC(=O)NCc2ccc(F)cc2)c2cccc(F)c2)c1	5	0	4	4	-4
Oc1nc(Nc2cccc(Cl)c2)sc1/C=C1\C=Nc2ccccc21	1	8	.	-14	0
Cc1ccc(C(=O)COC(=O)C2CCC2)cc1	.	.	-7	.	11
Nc1ccc(-c2nc3ccc(N)cc3s2)cc1	26	9	-70	-11	3
COC(=O)c1sc(-c2ccc(Cl)cc2)cc1NC(=O)CSCC(=O)O	2	2	.	-42*	.
O=C(Oc1ccccc1O)c1cccc2ccccc12	-2	-1	.	-12	.
O=C(NNC1=C(C(=O)C(F)(F)F)CCC1)c1ccc(Cl)cc1	16	.	.	.	-18
O=C(Nc1ccc(Cl)cc1)c1cc(Br)ccc1OCC(=O)N1CCOCC1	3	-2	0	.	12
BrC(=C\c1ccccc1)/C=N/Nc1nc2ccccc2[nH]1	33*	.	.	.	30
O=C(NN=C1CCCC1)c1cc(-c2ccc(F)cc2)nc2ccccc12	0	0	-11	20	0
O=C(CSc1nc2ccccc2s1)Nc1ccc2c(c1)OCO2	0	-2	.	-28*	5
O=C(Nc1ccc(Nc2ccccc2)cc1)c1ccc(Br)o1	29	.	57*	.	41
N#C[C@@H]1[C@H](c2ccc(-c3ccc(F)cc3)cc2)[C@H](CO)N1c1nc(-c2ccccc2)cs1	.	0	-4	0	.
COc1ccc(OC)c(S(=O)(=O)CC(=O)c2cc3ccc(OC)cc3oc2=O)c1	.	.	6	.	-4
O=C(NCc1ccccc1)C1c2ccccc2OCC(=O)N1Cc1ccco1 (stereo not drawn)	-2	1	.	.	.
Cc1cccc(/C(N)=N/OC(=O)c2ccncc2)c1	34*	0	12	7	69
COc1ccccc1/C=C1\SC(=O)N(CCC(=O)NCCCn2ccnc2)C1=O	4	2	14	-7	30
SMILES	Wnt bcat act	AF4-AF9 inh	esBAF inh	Ecoli rRNA inh	MITF TRPM1 HTS
CNc1sc(C(=O)c2cccs2)c(N)c1-c1nc2ccccc2s1	.	.	.	.	98*
COCCOC(=O)CC1=NC(=O)CS1	.	.	-5	.	.
COc1cccc(C(=O)Cn2c(Br)nc3c2c(=O)n(C)c(=O)n3C)c1	49*	.	9	.	-22
CC(=O)Nc1ccc2c(c1)C(=O)N(c1ccc(C)cc1)C2=O	7	.	34	.	0
O=C(NCCCn1ccnc1)/C(=C\c1cccnc1)NC(=O)c1ccccc1F	-1	-3	.	12	-5
CC(=O)c1cnn(-c2ccccc2)c1C	-1	0	0	30	-2
CCCNC(=O)N1CC2(CCN(CC3CC3)CC2)c2c([nH]c3cc(OC)ccc23)[C@H]1CO	.	11	.	7	.
N#Cc1ccccc1/C=C/C(=O)N1CCOCC1	1	0	.	1	-12

High-throughput results from PubChem.
